Results as given in the supplement of paper PMC11624193, “Coupling cellular drug-target engagement to downstream pharmacology with CeTEAM” (Nature Communications, 2024).
Values joined by “and” are separate entries in the source; they are usually repeats but may differ in a detail not shown here. Equal values may be shown once. Where a name gives a salt, the structure may show the parent alone. Unmarked numbers belong to inactive results.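 Rule for the calls: active = log2 fold change beyond 2 SD from the library mean after excluding viability outliers; inactive = within 2 SD.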

Each compound was assayed against PARP1 L713F-nLuc biosensor (HCT116) (UniProt P09874) (assay: PARP1 L713F-nLuc/akaLuc ratio relative to DMSO control (biosensor stabilization) (fold change); higher = more PARP1 biosensor stabilization (target engagement / stabilizer), active = hit call of the paper). Conditions: stock concentration (mM; final µM = stock mM x 1): 10; 24 h.
PARP1 L713F-nLuc biosensor (HCT116), sequence (P09874 whole entry L713F, looked up): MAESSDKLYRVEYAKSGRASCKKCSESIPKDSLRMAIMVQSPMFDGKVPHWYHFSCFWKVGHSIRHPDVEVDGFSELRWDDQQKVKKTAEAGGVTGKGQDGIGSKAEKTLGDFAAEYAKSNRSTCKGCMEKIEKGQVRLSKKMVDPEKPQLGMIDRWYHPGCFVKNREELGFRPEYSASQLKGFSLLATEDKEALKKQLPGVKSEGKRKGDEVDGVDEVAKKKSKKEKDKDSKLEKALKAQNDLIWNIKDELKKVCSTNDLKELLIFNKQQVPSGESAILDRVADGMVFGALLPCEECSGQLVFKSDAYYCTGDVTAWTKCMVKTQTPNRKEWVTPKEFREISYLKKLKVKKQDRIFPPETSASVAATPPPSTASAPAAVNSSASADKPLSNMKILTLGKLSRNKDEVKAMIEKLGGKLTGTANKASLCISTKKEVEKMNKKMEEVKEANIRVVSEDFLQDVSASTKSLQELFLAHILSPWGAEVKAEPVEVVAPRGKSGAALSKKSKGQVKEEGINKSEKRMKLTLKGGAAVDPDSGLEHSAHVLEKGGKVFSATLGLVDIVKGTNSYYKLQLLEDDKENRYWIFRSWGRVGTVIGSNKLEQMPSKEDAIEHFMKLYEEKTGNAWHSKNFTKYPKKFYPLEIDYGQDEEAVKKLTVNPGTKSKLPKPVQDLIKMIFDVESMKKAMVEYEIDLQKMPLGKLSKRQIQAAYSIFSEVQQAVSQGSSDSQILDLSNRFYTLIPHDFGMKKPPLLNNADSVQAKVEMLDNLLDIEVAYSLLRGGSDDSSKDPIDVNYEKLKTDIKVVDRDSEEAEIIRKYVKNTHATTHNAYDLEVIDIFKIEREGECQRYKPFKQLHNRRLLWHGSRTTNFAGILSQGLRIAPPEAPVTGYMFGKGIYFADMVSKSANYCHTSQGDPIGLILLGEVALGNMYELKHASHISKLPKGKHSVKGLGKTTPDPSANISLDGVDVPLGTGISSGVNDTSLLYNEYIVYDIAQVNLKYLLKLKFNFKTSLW

Compared with `O=C(O)c1ccc2c(c1)nc(NC(=O)c1ccccc1)n2CCCc1ccccc1`, `CC1(C)C=Cc2cc(CCn3c4ccccc4c4ccccc43)cc(C=O)c2O1` is higher in “PARP1 L713F-nLuc/akaLuc ratio” value: 1.26 for the first, 1.78 for the second.

First: O=C(/C=C/c1ccc(O)c(O)c1)O[C@@H]1C[C@](O)(C(=O)O)C[C@@H](O)[C@H]1O [Chlorogenic acid]
Second: O=C(/C=C/N1C[C@H]2C[C@@H]1CN2c1ccccn1)c1ccccc1O
The “PARP1 L713F-nLuc/akaLuc ratio” value of the first is lower: 1.16 for the first, 1.3 for the second.

Going from `Cn1ncc(Cl)c1-c1cc(C(=O)N[C@H](CN)Cc2ccc(F)c(F)c2)oc1Cl` to `CC(C)n1cnc2c(NCCc3ccc(O)cc3)nc(-c3csc4ccccc34)nc21` [StemRegenin 1 (SR1)], the “PARP1 L713F-nLuc/akaLuc ratio” value rises from 0.603 to 0.788.

Compared with `O=c1[nH]c(=O)n([C@H]2C[C@H](O)[C@@H](CO)O2)cc1C(F)(F)F` [Trifluridine], `NC(=O)c1ccc[n+]([C@@H]2O[C@H](CO)[C@@H](O)[C@H]2O)c1` [Nicotinamide riboside (chloride)] is higher in “PARP1 L713F-nLuc/akaLuc ratio” value: 0.548 for the first, 1.17 for the second.

First: CS(=O)(=O)c1ccc(Oc2cc(F)cc(C#N)c2)c2c1C(O)C(F)C2 (configuration not stated)
Second: COc1cc2ccc(=O)oc2cc1O[C@@H]1O[C@H](CO)[C@@H](O)[C@H](O)[C@H]1O [Scopolin]
The “PARP1 L713F-nLuc/akaLuc ratio” value of the first is lower: 0.836 for the first, 1.04 for the second.

First: NC(=O)[C@H]1CCCc2c1[nH]c1ccc(Cl)cc21 [(S)-Selisistat]
Second: Cc1nc2cccc(N)c2c(=O)n1C1CCC(=O)NC1=O (configuration not stated) [Avadomide(CC-122)]
The “PARP1 L713F-nLuc/akaLuc ratio” value of the first is lower: 0.706 for the first, 0.983 for the second.

First: COc1cc2c(cc1OC)-c1c(C)c3ccc(OC)c(OC)c3c[n+]1CC2 [Dehydrocorydaline]
Second: CCCc1cc(C)[nH]c(=O)c1CNC(=O)c1cc(-c2ccnc(N3CCN(C)CC3)c2)cc2c1cnn2C(C)C
The “PARP1 L713F-nLuc/akaLuc ratio” value of the first is lower: 0.741 for the first, 2.54 for the second.

Going from `Cc1cc(C)c(CNC(=O)c2cc(-c3ccc(CN4CCOCC4)cc3)cc3c2cnn3C2CCCC2)c(=O)[nH]1` to `O=C(Nc1ccc(-c2ccnc(Nc3ccc(N4CCOCC4)cc3)n2)cc1)C1CCCN1` (configuration not stated), the “PARP1 L713F-nLuc/akaLuc ratio” value falls from 1.16 to 0.659.

`O=C(O)[C@]1(Cc2cccc(Nc3nccs3)n2)CC[C@@H](Oc2cccc(Cl)c2F)CC1` and `Cc1cccc(CC(=O)N2CCc3c2ccc(-c2cn(C)c4ncnc(N)c24)c3F)n1` are the same in “PARP1 L713F-nLuc/akaLuc ratio” value: 1.05 for the first, 1.05 for the second.

First: CCS(=O)(=O)N1CCN(c2ccc(Nc3ncc(C(N)=O)c(NC4CC4)n3)cc2)CC1 [Cerdulatinib]
Second: CCN(CC)C(=O)c1ccc(Nc2nc(OCC3CCCCC3)c3[nH]cnc3n2)cc1
The “PARP1 L713F-nLuc/akaLuc ratio” value of the first is higher: 1.82 for the first, 0.71 for the second.

Compared with `CN(C)C(=N)N=C(N)N` [Metformin D6 (hydrochloride)], `CC(C)(C#N)c1cc(Cn2cncn2)cc(C(C)(C)C#N)c1` [Anastrozole] is lower in “PARP1 L713F-nLuc/akaLuc ratio” value: 1.08 for the first, 0.888 for the second.

Compared with `NCCNS(=O)(=O)c1cccc2c(Cl)cccc12` [A-3 (hydrochloride)], `CNCCN(C)Cc1c[nH]nc1-c1ccc(O[C@H]2C[C@H](OCCC3CCOCC3)C2)cc1` is lower in “PARP1 L713F-nLuc/akaLuc ratio” value: 0.846 for the first, 0.64 for the second.

First: C=CC[C@@H]1/C=C(\C)C[C@H](C)C[C@H](OC)[C@H]2O[C@@](O)(C(=O)C(=O)N3CCCC[C@H]3C(=O)O[C@H](/C(C)=C/[C@@H]3CC[C@@H](O)[C@H](OC)C3)[C@H](C)[C@@H](O)CC1=O)[C@H](C)C[C@@H]2OC [Tacrolimus (FK506)]
Second: Cc1[nH]nc(C(F)(F)F)c1Cc1sc2c(c1C(=O)N1C[C@](C)(O)CO1)c(=O)n(C)c(=O)n2C(C)C
The “PARP1 L713F-nLuc/akaLuc ratio” value of the first is lower: 0.7 for the first, 0.93 for the second.

In the case of `CCN(c1cc(C#CCN2CCOCC2)cc(C(=O)NCc2c(C)cc(C)[nH]c2=O)c1C)[C@H]1CC[C@H](N(C)CCOC)CC1`, the “PARP1 L713F-nLuc/akaLuc ratio” value is reported as 1.57 and 1.94.
